About 79,000 compounds went through this panel and 15% of them were active in at least one assay; those are over-represented in the sample as a whole. Activity calls are given as the source filed them. No stated cut-off is given here; in the data, active means growth inhibition above about 70%; inactive means the rest.
How the values were obtained:
[1] = NCI Yeast Anticancer Drug Screen. Data for the rad52 strain (AID 147);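 further: 0% = growth of vehicle-treated control cultures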; details: S. cerevisiae rad52 mutant growth inhibition, stronger effect = higher value
How it was run: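 The repair-mutant yeast strain was incubated with compounds, then growth was read and inhibition derived relative to vehicle.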

[2] = NCI Yeast Anticancer Drug Screen. Data for the wt1 strain (AID 149);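 further: 0% = growth of vehicle-treated wt1 cultures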; details: S. cerevisiae wt1 strain (SPY 50644) growth inhibition, stronger effect = higher value
How it was run: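 wt1 yeast, compound-treated; % growth inhibition vs vehicle control.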

[3] = NCI Yeast Anticancer Drug Screen. Data for the rad50 strain (AID 155);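 further: 0% = growth of vehicle-only cultures of the same strain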; details: S. cerevisiae rad50 strain growth inhibition, stronger effect = higher value
How it was run: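 Genetically altered yeast (DNA repair pathway); compound treatment; growth inhibition vs vehicle ctrl.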

[4] = NCI Yeast Anticancer Drug Screen. Data for the mec2-1 strain (AID 157); details: S. cerevisiae mec2-1 strain, stronger effect = higher value
How it was run: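 Mutant yeast (mec2-1) grown with compound; growth inhibition relative to vehicle control reported.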

[5] = NCI Yeast Anticancer Drug Screen. Data for the rad14 strain (AID 159);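 further: 0% = growth of vehicle-treated control cultures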; details: S. cerevisiae rad14 strain growth inhibition, stronger effect = higher value
How it was run: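 Test compounds were applied to a repair-deficient yeast strain. Its growth was then compared with that of cultures given vehicle alone, and inhibition was expressed relative to those controls.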

[6] = NCI Yeast Anticancer Drug Screen. Data for the sgs1 mgt1 strain (AID 161);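 further: 0% = growth of cultures given vehicle only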; details: S. cerevisiae sgs1 mgt1 strain, stronger effect = higher value
How it was run: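 Yeast cells carrying a defined DNA-repair defect were exposed to test compounds. Growth inhibition was measured relative to vehicle-treated controls.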

[7] = NCI Yeast Anticancer Drug Screen. Data for the CLN2oe strain (AID 163);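 further: 0% = growth of vehicle-only control cultures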; details: S. cerevisiae CLN2oe strain, stronger effect = higher value
How it was run: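 Compounds are applied to yeast harbouring a defined cell-cycle control change; reduced growth compared with vehicle-treated controls gives the value.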

[8] = NCI Yeast Anticancer Drug Screen. Data for the cln2 rad14 strain (AID 165);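 further: 0% = growth equal to vehicle treated cultures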; details: S. cerevisiae cln2 rad14 strain, stronger effect = higher value
How it was run: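 Readout is yeast growth inhibition versus vehicle-treated controls, using a strain with cln2 and rad14 alterations exposed to compound.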

[9] = NCI Yeast Anticancer Drug Screen. Data for the bub3 strain (AID 167); details: S. cerevisiae bub3 mutant strain, stronger effect = higher value
How it was run: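 Yeast carrying a defined mutation is treated with each compound, and growth is compared with that of vehicle-exposed cells to give inhibition.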

[10] = NCI Yeast Anticancer Drug Screen. Data for the wt2 strain (AID 169);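 further: 0% = growth of vehicle-treated yeast cultures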; details: S. cerevisiae wt2 strain growth inhibition, stronger effect = higher value
How it was run: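 Against vehicle-treated controls, the growth of yeast exposed to each compound was compared, and the inhibition was recorded.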

[11] = NCI Yeast Anticancer Drug Screen. Data for the mlh1 strain (AID 171);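 further: 0% = growth of vehicle-treated control cultures of the same strain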; details: S. cerevisiae mlh1 strain growth inhibition, stronger effect = higher value
How it was run: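 Measured: yeast growth. Reference: vehicle-treated controls. Organism: strain with a defined alteration affecting DNA damage repair or cell cycle control, treated with compound.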

[12] = NCI Yeast Anticancer Drug Screen. Data for the sgs1 strain (AID 173);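 further: 0% = growth of vehicle-only control cultures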; details: S. cerevisiae sgs1 mutant, stronger effect = higher value
How it was run: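 Each compound was added to cultures of the altered yeast strain. Growth was recorded, and inhibition was derived by comparison with vehicle controls.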

[13] = NCI Yeast Anticancer Drug Screen. Data for the mlh1 rad18 strain (AID 175); details: S. cerevisiae mlh1 rad18 strain growth inhibition, stronger effect = higher value
How it was run: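 Genetically defined yeast (DNA repair-deficient) exposed to compounds; growth inhibition determined relative to vehicle.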

[14] = NCI Yeast Anticancer Drug Screen. Data for the rad18 strain (AID 177); details: S. cerevisiae rad18 mutant growth inhibition, stronger effect = higher value
How it was run: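 Vehicle-treated cultures served as the baseline for scoring compound-induced growth inhibition in DNA-repair-mutant yeast.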

[15] = at 5.0 µM (retest, dose inferred, filed as 0.5)
[16] = at 50.0 µM (retest, dose inferred, filed as 5.0)

Measured: growth inhibition

CN(NC(=O)/C(=C/c1ccc(O)cc1)NC(=O)c1ccccc1)c1ccnc2cc(Cl)ccc12
active: [1]; at 100.0 µM 79% | [3]; at 50.0 µM 80.1% | [3]; at 100.0 µM 81% | [4]; at 100.0 µM 72% | [10]; at 100.0 µM 70% | [11]; at 100.0 µM 81% | [12]; at 100.0 µM 83% | [13]; at 50.0 µM 80.3% | [14]; at 33.0 µM 78% | [14]; at 100.0 µM 87%
inactive: [1]; at 1.2 µM 2% | [1]; at 3.7 µM 9% | [1]; at 11.0 µM 35% | [1]; at 33.0 µM 60% | [2]; at 1.2 µM 3% | [2]; at 3.7 µM 4% | [2]; at 11.0 µM 11% | [2]; at 33.0 µM 40% | [2]; at 100.0 µM 69% | [3]; at 1.2 µM -2% | [3]; at 3.7 µM -4% | [3]; [15] 6% | [3]; at 11.0 µM 15% | [3]; at 33.0 µM 68% | [3]; [16] 20% | [4]; at 1.2 µM 1% | [4]; at 3.7 µM 4% | [4]; [15] 15% | [4]; at 11.0 µM 12% | [4]; at 33.0 µM 44% | [4]; [16] 2% | [4]; at 50.0 µM 46.9% | [5]; at 1.2 µM 0% | [5]; at 3.7 µM 2% | [5]; at 11.0 µM 13% | [5]; at 33.0 µM 38% | [5]; at 100.0 µM 60% | [6]; [15] 9% | [6]; [16] 9% | [6]; at 50.0 µM 51.1% | [7]; at 1.2 µM 6% | [7]; at 3.7 µM 3% | [7]; at 11.0 µM 13% | [7]; at 33.0 µM 39% | [7]; at 100.0 µM 65% | [8]; [15] -3% | [8]; [16] 2% | [8]; at 50.0 µM -2.45% | [9]; at 1.2 µM -1% | [9]; at 3.7 µM 4% | [9]; [15] 21% | [9]; at 11.0 µM 16% | [9]; at 33.0 µM 43% | [9]; [16] 65% | [9]; at 50.0 µM 55.1% | [9]; at 100.0 µM 68% | [10]; at 1.2 µM -3% | [10]; at 3.7 µM -1% | [10]; at 11.0 µM 11% | [10]; at 33.0 µM 47% | [11]; at 1.2 µM 1% | [11]; at 3.7 µM 4% | [11]; at 11.0 µM 21% | [11]; at 33.0 µM 64% | [12]; at 1.2 µM 2% | [12]; at 3.7 µM 4% | [12]; at 11.0 µM 14% | [12]; at 33.0 µM 67% | [13]; [15] 1% | [13]; [16] 2% | [14]; at 1.2 µM 1% | [14]; at 3.7 µM 7% | [14]; at 11.0 µM 45%

From PubChem BioAssay (NCI)
